ClpP mod = qHTS Assay for Activators of ClpP; ATP-dependent Clp protease proteolytic subunit (Bacillus subtilis (strain 168)), P80244; purified B. subtilis ClpP, FRET peptide cleavage, 20 min; Potency, µM (doses to about 57.5 µM); 340,000 tested, 1.9% active; active = well fitted falling curve with a large enough effect; inconclusive = small, poorly fitted or top-dose-only effect; inactive = no such curve, though single readings can be large or run the other way; also: the source files actives as falling curves though it sought activators and does not explain the sign; nearly all actives have a fitted effect of over 65% in size
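Purified B. subtilis ClpP, 10 microg/mL final in Tris/HCl pH8 with KCl, BSA, glycerol and Tween-20, cleaved an Abz/nitrotyrosine-quenched decapeptide. Fluorescence (ex 320, em 430) was read at 0 and 20 min at room temperature. Delta was normalized to 5.8 microM ADEP and DMSO/no-enzyme controls.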
uPA generation = inhibitors of cell surface uPA generation; Potency, µM (highest dose often 38.3 µM), usual class: inhibitors; 330,000 tested, 0.31% active; cell surface uPA generation assay, qHTS; active = well fitted inhibition curve with a large enough effect; inconclusive = small, poorly fitted or top-dose-only effect; inactive = no such curve, though single readings can be large or run the other way; tested in mouse RAW 264.7 cells; also: nearly all actives have a fitted effect of over 55% in size
Sfp PPTase inh = blocks B. subtilis Sfp PPTase activity; Q9F4F7; Biochemical Sfp PPTase activity, qHTS; Potency, µM, most hits filed as inhibitors; 310,000 tested, 3.5% active;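 also: the enzyme is Sfp with the accession as filed and its product quenches rhodamine fluorescence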
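Buffer: 50 mM Hepes-Na pH 7.6, 10 mM MgCl2, 0.01% Nonidet P-40, 0.01% BSA. Enzyme 15 nM, pre-exposed to compound 15 min; substrates then added and fluorescence change tracked over 30 min.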
TCR act = activates T cell receptor signaling; Potency, µM (highest dose often 9.22 µM), usual class: activators; 330,000 tested, under 10 active; AID 504894; primary human leukocytes, anti-CD3, IL-2 HTRF, 48 h
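Primary human leukocytes receive a-CD3 beads and test compound and are incubated 48 hr. Secreted IL-2 is then assayed by HTRF, measuring 665nm acceptor emission after 320nm excitation of the europium donor.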
Of the large screens only hits and unclear results are named; the others gave an inactive call; ! = a repeat was not active. Rows were chosen to be rich in hits. Some 4.2% of all compounds tested hit in one or more screens of this group. Unless noted, calls follow the shape of the dose curve; as a rule, active = well fitted curve in the direction sought with a large enough effect; inconclusive = small, poorly fitted or top-dose-only effect, or another doubt; inactive = no such curve, though single readings can be large; an effect the other way counts as inactive or inconclusive.

CCOC(=O)c1c(NC(=O)COC(=O)c2ccccc2NC)sc(C(=O)N(C)C)c1C	none
Cc1nc(Nc2ccc(S(=O)(=O)N3CCCCC3C)cc2)c2nnn(Cc3ccccc3)c2n1 (configuration not stated)	ClpP mod 31.6µM
O=C1CC(c2ccc3c(c2)OCO3)c2cc(O)ccc2O1 (configuration not stated)	Sfp PPTase inh 89.1µM (no result: ClpP mod, uPA generation, TCR act)
COCCn1cc(C(=O)NCCCN2CCC(C)CC2)c2c3ccccc3n(C)c2c1=O	ClpP mod 32µM (no result: uPA generation)
COC(=O)[C@H]1CC2(CC=C(C)C)C(=O)[C@@](CC=C(C)C)(C(=O)C(C(=O)c3ccccc3)=C2OC)C1(C)C (tested in a mixture with another compound)	none (no result: ClpP mod, uPA generation, TCR act)
O=C(NCCN1CCN(S(=O)(=O)c2ccc([N+](=O)[O-])cc2)CC1)C(=O)Nc1ccccc1	ClpP mod 28.2µM (no result: TCR act)
COc1ccc(C)cc1NC(=O)c1cc(S(=O)(=O)N2CCCCC2)c[nH]1	none (no result: uPA generation, Sfp PPTase inh, TCR act)
O=C(O)CCc1nn2c3ccccc3nc2n(CCN2CCCCC2)c1=O	ClpP mod 18µM
COc1ccc(-c2cc(C(=O)OC3CCOC3=O)c3ccccc3n2)cc1 (configuration not stated)	ClpP mod 25µM
Cc1ccc(/C=C/c2ccc(=O)n(Cc3ccc(Cl)cc3Cl)n2)cc1	ClpP mod 3.16µM
CCCCCCCC/C=C\CCCCCCCC(=O)NCCc1ccc(O)c(O)c1	uPA generation 3.16µM
CCc1nnc2c3ccccc3nc(Nc3ccc(F)cc3C)n12	none (no result: uPA generation, Sfp PPTase inh, TCR act)
CCCc1nc2sc3c(c2c(=O)[nH]1)CCCC3	none
Cc1cc2cc(C(c3nnnn3Cc3ccco3)N3CCc4ccccc43)c(=O)[nH]c2cc1C (configuration not stated)	Sfp PPTase inh 10µM
COc1ccc(CN(Cc2cc3cc4c(cc3[nH]c2=O)OCO4)C(=O)NC2CCCCC2)cc1	ClpP mod 22µM
CCCCC(CC)CO (configuration not stated)	none (no result: Sfp PPTase inh)
Cc1ccc(/C=N/N2CCN(Cc3ccc(Cl)cc3)CC2)o1	Sfp PPTase inh 25µM
O=C(O)CC(C(=O)O)N1C(=O)/C(=C/c2ccc(-c3nc4ccccc4s3)o2)SC1=S (configuration not stated)	Sfp PPTase inh 8.91µM
CCCCCOc1ccc(C(=O)OCC(=O)Nc2cc(C)on2)cc1	ClpP mod 18µM (no result: Sfp PPTase inh)
CCOC(=O)c1[nH]c2ccc(OC)cc2c1NC(=O)CCN1CCCC(C)C1 (configuration not stated)	ClpP mod 32µM
CCOCCn1c(SC)nc2c1c(=O)[nH]c(=O)n2C	Sfp PPTase inh 18µM
O=C(COC(=O)c1ccccc1NCCO)NCCC1=CCCCC1	ClpP mod 25.1µM (no result: Sfp PPTase inh)
O=C(O)CCC(=O)c1cccc2ccccc12	none
CC(=O)Oc1ccc(N2C(=O)C3C4C=CC(C5CC45)C3C2=O)cc1[N+](=O)[O-] (configuration not stated)	Sfp PPTase inh 56µM
CCN1CCN(Cc2c(O)ccc3c(=O)c(-c4ccc(OC)c(OC)c4)c(C)oc23)CC1	ClpP mod 28.2µM
COc1ccc(CC(=O)N/N=C/c2cccn2-c2ccc([N+](=O)[O-])cc2)cc1OC	Sfp PPTase inh 56.2µM
Cc1ccc(OCCCOc2cccc3cccnc23)cc1C	Sfp PPTase inh 89µM
O=C(NCc1ccccc1)Nc1cccc2ccccc12	none
O=C1N/C(=N/Nc2ccccc2)S/C1=C\c1ccccc1	Sfp PPTase inh 25µM
COc1ccc(NC(=O)C(Cc2ccccc2)NS(=O)(=O)c2ccc3c(c2)CCN3C(C)=O)cc1 (configuration not stated)	none (no result: uPA generation, Sfp PPTase inh, TCR act)
CC(C)(Oc1ccc(CCNC(=O)c2ccc(-c3ccccc3)o2)cc1)C(=O)O	ClpP mod inconclusive
CC1(C)Cc2[nH]c(=S)c(C#N)cc2CO1	Sfp PPTase inh 10µM
CCN(CC)c1ccc(C(=O)N2CCc3c([nH]c4ccccc34)C2c2ccc(F)cc2)cc1 (configuration not stated)	none (no result: uPA generation, Sfp PPTase inh, TCR act)
Cc1ccc(/C(O)=C/c2nc3ccccc3oc2=O)cc1	Sfp PPTase inh inconclusive (no result: ClpP mod)
COc1ccc(CNC(=O)CCS(=O)(=O)c2cc(Br)cc3c2N(C(C)=O)C(C)C3)cc1 (configuration not stated)	none (no result: uPA generation, Sfp PPTase inh, TCR act)
CCOC(=O)N/N=C1\CCc2ccccc21	ClpP mod 32µM, Sfp PPTase inh inconclusive
Cn1c(-c2ccccc2)c(CCO)c2ccccc21	ClpP mod 28µM
Cc1ccc(-n2c(C)cc(/C([O-])=C(/C(=S)Nc3ccc(F)c(Cl)c3)[n+]3ccccc3)c2C)cc1	Sfp PPTase inh 56µM (no result: TCR act)
Cc1ccc2[nH]c(=O)c(CN(Cc3ccc4c(c3)OCO4)Cc3nnnn3Cc3ccco3)cc2c1	none
O=C1c2cccc3cccc(c23)C(=O)N1c1cccnc1	ClpP mod 15.8µM, Sfp PPTase inh inconclusive
O=C(Nc1nccs1)c1cnc2sccn2c1=O	none (no result: uPA generation, Sfp PPTase inh, TCR act)
CCC(=O)N1N=C(c2ccccc2)CC1c1ccccc1 (configuration not stated)	none (no result: TCR act)
CCOC(=O)c1cc2c(ccn2C)n1CC(=O)N(Cc1ccccc1)c1ccc(F)cc1	none
COc1ccc2nc(-c3ccco3)c(-c3ccco3)nc2c1	Sfp PPTase inh 7.1µM
CCn1c(=N)c(C(=O)NC2CCCC2)cc2c(=O)n3cc(C)ccc3nc21	none (no result: uPA generation, Sfp PPTase inh, TCR act)
O=C(NCc1cccc(F)c1)C1=Cc2cc(Br)ccc2OC1	none (no result: uPA generation, Sfp PPTase inh, TCR act)
CCSc1nnc(NC(=O)CSc2sc3c(O)cc(=O)[nH]c3c2C#N)s1	none (no result: ClpP mod)
Cc1ccc(C(=O)NCCN2C3=NC[C@@H](Cc4ccccc4)N3C[C@H]2Cc2ccc(O)cc2)cc1Br	Sfp PPTase inh 45µM
Nc1c(C(=O)Nc2ccccc2)sc2nc(-c3ccco3)ccc12	ClpP mod 16µM, Sfp PPTase inh 7.9µM
Nc1c(C(=O)NCc2ccccc2)nnn1Cc1cccc(Br)c1	none (no result: uPA generation, Sfp PPTase inh, TCR act)
CCOc1ccc(-c2nc(C#N)c(N3CCCCCC3)o2)cc1	Sfp PPTase inh inconclusive
COc1ccccc1N1CCN(C(=O)c2cn(CC(C)C)c(=O)c3c2c2ccccc2n3C)CC1	none (no result: uPA generation, Sfp PPTase inh, TCR act)
CCOc1cc2[nH]c(=O)n(CCCN3CCCC3=O)c(=O)c2cc1OCC	ClpP mod 11µM
COc1cc(OC)cc(C(=O)NCC(=O)OC2CCCCC2=O)c1 (configuration not stated)	none (no result: Sfp PPTase inh)
COc1ccc(NC(=O)N(C)C[C@@H]2OCc3cnnn3CCCC(=O)N([C@@H](C)CO)C[C@H]2C)c(OC)c1	none (no result: uPA generation, Sfp PPTase inh, TCR act)
S=c1[nH]c2ccccc2n1Cc1ccccc1	Sfp PPTase inh 14µM (no result: ClpP mod)
Cc1nn(C)c(C(=O)NNC(=O)NC2CCCCC2)c1Cl	none
CC1CCN(C(=O)CCC(=O)Nc2nnc(C3CCCCC3)s2)CC1	none
Cc1ccc(C(=O)c2coc3c2C(=O)C(=O)c2ccccc2-3)cc1	Sfp PPTase inh 45µM
COc1ccccc1/C=C/C1(C(=O)NC2CCCC2)CC(=O)N1c1ccccc1 (configuration not stated)	uPA generation 2.8µM
Clc1cnc(N/N=C/c2ccco2)c(Cl)c1	Sfp PPTase inh 79.4µM
O=C(/C=C/c1ccco1)NCc1ccc(F)cc1	Sfp PPTase inh 40µM (no result: ClpP mod)
Cc1cc(C)cc(-n2c(SCC(=O)NCc3ccc(F)cc3)nc3c([nH]c4ccccc43)c2=O)c1	none (no result: uPA generation, Sfp PPTase inh, TCR act)
